Compound activity as filed in PubChem BioAssay.
Compounds with a hit are over-represented: about 6.1% of the library has one in this group of screens.
D1 antagonist: antagonists of human D1 dopamine receptor; P21728; HEK293 TREx D1 cells, calcium flux, dopamine EC80; active compounds read low; activity change, negative = inhibition, % at 10 µM; 3.2% of 360,000 active; AID 504652; in the data active = activity change below about -30%; also: % is scaled to controls: 0 for no effect and ±100 for the full control effect
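Compound effects on dopamine-evoked calcium signalling were measured in tetracycline-induced HEK293 Trex D1 cells. Dopamine at EC80 followed a 180 s compound pre-read, and fluorescence was tracked kinetically for 180 s more.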
D1 agonist: agonists of human D1 dopamine receptor; activation, % at 2 µM; P21728; 1% of 360,000 active; HEK293 T-REx D1 cells, calcium flux, agonist mode; in the data active = activation above about 30%; also: 0% is about no effect
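Agonism was scored from calcium flux recorded over 180 s (1 read/s) after pintool compound addition, following a 10-cycle baseline. Cells were inducible force-coupled HEK293 TREx D1, plated overnight at 30 C and loaded with no-wash calcium dye.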
D3 antag: D3 dopamine receptor (human) antagonism; P35462; D3R cells, DiscoveRx beta-arrestin luminescence, antagonist mode; active compounds read low; max response, negative = inhibition, %; 2.5% of 360,000 active; AID 652054; in the data active = max response below about -50%; inconclusive = no clear call, values can overlap the other calls; also: % is scaled to controls: 0 for no effect and ±100 for the full control effect
Target sequence (P35462 whole entry, looked up): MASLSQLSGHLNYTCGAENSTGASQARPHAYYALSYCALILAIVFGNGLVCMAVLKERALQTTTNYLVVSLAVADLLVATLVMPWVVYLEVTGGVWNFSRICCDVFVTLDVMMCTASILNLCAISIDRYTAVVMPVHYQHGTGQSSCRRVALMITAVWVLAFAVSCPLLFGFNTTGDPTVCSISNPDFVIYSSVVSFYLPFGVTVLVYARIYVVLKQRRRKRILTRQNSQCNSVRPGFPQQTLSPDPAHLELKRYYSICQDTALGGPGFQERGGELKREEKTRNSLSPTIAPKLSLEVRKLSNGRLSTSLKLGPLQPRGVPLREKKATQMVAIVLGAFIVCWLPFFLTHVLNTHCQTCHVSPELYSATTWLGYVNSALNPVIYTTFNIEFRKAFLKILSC
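Cells plated overnight at 1500 cells/well, then exposed to library compounds with dopamine controls for 90 minutes at 37 degrees C. DiscoveRx reagent added for 30–60 minutes at room temperature; luminescence read, quantitative HTS format.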
D1 potentiator: potentiators of human D1 dopamine receptor | P21728 | HEK293 TREx D1 cells, calcium flux, dopamine EC20 potentiation | potentiation, % at 10 µM | 0.036% of 360,000 active; in the data active = potentiation above about 30%; also: 0% is about no effect
D3 ag: D3 dopamine receptor (human) agonism; 0.58% of 410,000 active; D3R DiscoveRx beta-arrestin cells, luminescence, 90 min; AID 652048; max activation, %; in the data active = max activation above about 30%; also: 0% is about no effect
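Agonist-mode cell screen: cells plated at 1500/well and incubated overnight at 37 °C, then exposed to library compounds for 90 min at 37 °C. Detection reagent was added for 30–60 min at room temperature, and luminescence was read.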
* = called active by the depositor; ? = inconclusive; nt = not tested or not shown; ! = not confirmed by another sample.

SMILES | D1 antagonist | D1 agonist | D3 antag | D1 potentiator | D3 ag
O=C(NC(NC(=S)Nc1ccccc1C(=O)O)C(Cl)(Cl)Cl)c1cccc([N+](=O)[O-])c1 (centres undefined) | -16 | 7 | -79* | -6 | 1
COc1ccc(-c2cn3c(C)c(C(=O)N4CCc5ccccc5C4)sc3n2)cc1 | -31* | 4 | 7 | -7 | 5
O=C(Cn1c2[n+](c3ccc(C(F)(F)F)cc31)CCCCC2)Nc1ccccc1 | -8 | 3 | -51* | 15 | -33
O=C(c1cc(COc2cccc(C(F)(F)F)c2)on1)N1CCC(c2ccncc2)CC1 | 12 | 0 | 8 | -4 | 18
COc1ccc(CNCC(O)COc2ccc(C(C)(C)c3ccccc3)cc2)cc1 (centres undefined) | 28 | 33* | 5 | 9 | -19
Cc1cc2oc(C(=O)Nc3ccc(S(N)(=O)=O)cc3)cc(=O)c2cc1C | -58* | 0 | nt | -2 | 7
CSc1ccccc1COC(=O)Nc1ccccc1C | -2 | 2 | -23 | -5 | 0
Cc1cccc2sc(N(Cc3cccnc3)C(=O)Cc3ccccc3)nc12 | nt | 10 | nt | 0 | -17
CCN1CCN(C(c2ccc(SC)cc2)c2c(O)cc(C)n(CCOC)c2=O)CC1 (centres undefined) | 6 | -1 | nt | -4 | -4
Cc1ccc(C(=O)NCc2ccccc2)cc1NC(=O)c1nsc2ccccc12 | 6 | 2 | nt | -2 | 3
C(=N\n1cnnc1)/c1nc2ccccc2[nH]1 | -34* | -1 | -8 | -12 | -4
CCOc1cccc(C(=O)Nc2ccc(NC(=O)c3ccc(Br)cc3)cc2)c1 | -6 | 0 | nt | -1 | -21
COc1cc(/C=C/c2ccc3cccc(O)c3n2)cc(Cl)c1OC | 3 | 8 | -52* | -7 | -17
CCOCCCNc1ccc(N2C(=O)CCCC2=O)cc1[N+](=O)[O-] | 3 | 2 | 36 | -2 | -7
CCOC(=O)c1c(S(=O)(=O)NCC(=O)N2CCN(c3ccccc3OC)CC2)c(C)n(C)c1C | -32*! | 0 | 7 | 3 | 9
CCc1cccc(NC(=O)CN(C)S(=O)(=O)c2cnc[nH]2)c1 | 18 | 2 | -52* | -2 | 4
O=C(Nc1ccccc1C(F)(F)F)N1CCOc2ccc(Cl)cc21 | -35* | 0 | nt | 0 | 3
COc1ccc(-n2ccnc2SCC(=O)Nc2ccccc2)cc1 | -4 | 3 | 4 | -3 | -1
Cc1ccc(Cl)c(OCCN2CCCC(C)C2)c1 (centres undefined) | -71* | 6 | -68* | -4 | -8
O=C(NCCn1ccc2ccccc21)c1cccc([N+](=O)[O-])c1 | -37* | 8 | 2 | -3 | 2
COc1ccc(N2CCN(Cc3cc4c(cc3O)CCC4)CC2)cc1 | -2 | 0 | -87* | 5 | -5
CCC(C)(C)n1nnnc1C(c1ccccc1OC)N1CCN(C(=O)c2ccco2)CC1 (centres undefined) | -4 | 6 | 1 | -7 | 31*
O=C(NNC(=S)NC(=O)c1cccc([N+](=O)[O-])c1)c1ccc(O)cc1 | 1 | 1 | -4 | -2 | 2
CN(C)c1ccc(/C=C2\C(=N)N3C(=NC2=O)Sc2cc(S(C)(=O)=O)ccc23)cc1 | -8 | 78* | nt | -1 | nt
Nc1c2c(nc3ccc(Br)cc13)N(C1CCCCC1)CC2 | -30 | 5 | nt | -15 | nt
SMILES | D1 antagonist | D1 agonist | D3 antag | D1 potentiator | D3 ag
O=C(Nc1ccccc1)Nc1ccc2nnsc2c1 | -19 | 33* | -3 | -2 | -14
Cc1ccc(NC(=O)CN(C)C(=O)C(C)OC(=O)c2ccccc2NCCO)cc1 (centres undefined) | 3 | 2 | 10 | 1 | 0
COc1ccc(CN2C[C@@H](CO)O[C@@H](n3cnc4c(N5CCCC5)ncnc43)C2)cc1 | nt | nt | 0 | nt | -6
CC1CC(C)C(=NNC(N)=O)C(C(O)CC2CCC(=O)NC2=O)C1 (centres undefined) | nt | nt | 8 | nt | 10
COc1ccc(S(=O)(=O)N(CC(=O)NCCSCc2ccccc2)c2ccc(C)cc2)cc1 | -16 | 32* | nt | 2 | 3
CCC(C)NC(=O)C1CCN(S(=O)(=O)c2ccc3c(c2)CC(C)N3C(C)=O)CC1 (centres undefined) | -5 | 0 | -12 | 5 | -4
Cc1coc(C)c1C(=O)CC1(O)C(=O)N(CCc2ccccc2)c2ccccc21 (centres undefined) | -7 | 2 | -12 | 0 | -2
COc1ccc(NS(=O)(=O)c2cccc(C(=O)NNC(=O)c3ccc(C)o3)c2)cc1 | 9 | 0 | -15 | 2 | 0
CC(=O)N1CC(C)Sc2ccc(S(=O)(=O)NCc3ccc(F)cc3)cc21 (centres undefined) | -37* | 11 | 9 | -2 | 3
COc1ccccc1-n1c(=S)[nH]c2c(sc(=S)n2-c2ccccc2C)c1=O | 0 | 1 | -78* | -1 | 56*
